For part of these data: Measured potencies and affinities stand elsewhere.
Columns and labels:
Staphylococcus aureus = test: Antibacterial activity against Staphylococcus aureus MRSA ATCC 43300 (CO-ADD:GP_020); MIC in CAMBH media using NBS plates, by Resazurin F(560/590); type: functional; conditions: Concentration 20 uM, ASSAY_TEST Inhibition of Bacterial Growth, detection method Resazurin, Fluorescence (ex560/em590), MEDIA CAMHB, plate type 384well, CORNING #3640, time 18 hr
Acinetobacter baumannii = test: Antibacterial activity against Acinetobacter baumannii ATCC 19606 (CO-ADD:GN_034); MIC in CAMBH media using NBS plates, by Resazurin F(560/590); type: functional; conditions: Concentration 20 uM, ASSAY_TEST Inhibition of Bacterial Growth, detection method Resazurin, Fluorescence (ex560/em590), MEDIA CAMHB, plate type 384well, CORNING #3640, time 18 hr
Escherichia coli = test: Antibacterial activity against Escherichia coli ATCC 25922 (CO-ADD:GN_001); MIC in CAMBH media using NBS plates, by Resazurin F(560/590); type: functional; conditions: Concentration 20 uM, ASSAY_TEST Inhibition of Bacterial Growth, detection method Resazurin, Fluorescence (ex560/em590), MEDIA CAMHB, plate type 384well, CORNING #3640, time 18 hr
Klebsiella pneumoniae = conditions: Concentration 20 uM; ASSAY_TEST Inhibition of Bacterial Growth; detection method Absorption (OD600); MEDIA CAMHB; plate type 384well; NBS; CORNING #3640; time 18 hr
Candida albicans = conditions: 20 µM
Cryptococcus neoformans = conditions: Concentration 20 uM; ASSAY_TEST Inhibition of Fungal Growth; detection method Resazurin; Absorption (OD600-OD570); plate type 384well; NBS; CORNING #3640

SMILES	Inhibition (Staphylococcus aureus) [%]	Inhibition (Acinetobacter baumannii) [%]	Inhibition (Escherichia coli) [%]	Inhibition (Klebsiella pneumoniae) [%]	Inhibition (Candida albicans) [%]	Inhibition (Cryptococcus neoformans) [%]
CCC(C)n1c(C)cc(=O)n1C(C)CC (centres undefined)	2.1	-5.44	-0.28	0.77	-0.29	-4.99
N=C(N)n1c(N)nc2ccccc2c1=O	-3.84	11.96	12.39	5.57	0.23	-13.19
CC(=O)Nc1ccc(OCCOc2ccc([N+](=O)[O-])cc2)cc1	16.53	7.01	2.93	10.72	-1.95	-16.57
CCOC(=O)C(=O)C1C(=O)Nc2ccccc21 (centres undefined)	11.5	4.6	-3.33	15.66	13.9	-6.08
N#CC1C=Cc2c(ccc3ccccc23)N1C(=O)c1ccccc1 (centres undefined)	29.76	-9.2	7.35	24.48	11.9	2.44
c1ccc2nc(NN=C3CCCCC3)ccc2c1	9.39	-16.84	10.6	9.11	3.78	-6.92
O=C(O)c1ccc2c(c1Sc1ccccc1)C(=O)c1ccccc1C2=O	-2.35	11.62	-1.12	2.65	1.7	-3.15
Cc1nnc(Cc2ccccc2)c2[nH]nc(C)c12	16.17	11.32	1.75	14.15	5.79	-4.44
O=C(Nc1cccc2ccccc12)c1cc2c(cc1Br)OCO2	5.22	3.29	17.42	10.46	2.94	-19.33
CCOC(=O)/C=C/c1ccc(C(=O)OCC)[nH]1	42.73	10.2	20.38	8.24	7.12	8.93
CN1CCC=C(C(=O)N2c3ccccc3Sc3ccc(Cl)cc32)C1.O=C(O)CCC(=O)O	8.59	-10	17.87	-0.76	-1.22	-4.64
COc1cc2c(O)cc(C(=O)O)c(-c3cc(OC)c(OC)c(OC)c3)c2cc1OC	5.82	-7.99	8.13	8.82	-0.33	-9.59
O=c1c(-c2ccc(O)cc2)coc2cc(O)cc(O)c12 [GENISTEIN]	3.06	1.42	2.99	22.48	6.45	-7.01
Cc1ccncc1C(N)=O	0.11	-6.4	17.18	14.09	1.98	-4.15
Cc1ccccc1N=C(S)Nc1ccccn1	-11.3	17.16	-8.87	16.17	15.5	4.14
CSc1nc(S)c2[nH]c(S)nc2n1	13.61	-13.83	6.32	11	6.49	2.53
Oc1nccc(SCc2ccc(Cl)cc2Cl)n1	9.05	6.51	5.78	11.54	6.12	-13.08
Cc1ccc(S(=O)(=O)NC(=O)Nc2nccs2)cc1	16.17	-9.13	9.78	14.17	1.46	-5.56
C1COCCN1.O=C(O)C(C=C(Cl)Cl)N1CCOCC1 (centres undefined)	15.53	-4.57	-1.54	22.22	3.18	-2.22
Cc1cc(N2CCOCC2)nc(N2CCOCC2)n1	0.14	-0.73	6.71	4.64	1.08	-7.95
CC(C1=C(CCN(C)C)Cc2ccccc21)c1ccccn1.O=C(O)/C=C\C(=O)O (centres undefined) [DIMETHINDENE MALEATE]	21.63	-11.43	16.27	18.33	1.91	-1.76
NC(=O)/C(=C\c1ccncc1)c1cccc2ccccc12	3.23	-18.71	6.96	13.72	-4.11	-6.45
O=C(OCC1CCC=CO1)C1CCC=CO1 (centres undefined)	6.99	-10.56	3.07	7.72	0.31	-9.47
C1CCCC(NC2=NCCO2)CCC1	-8.35	-11.54	-9.72	4.38	-2.21	-3.14
O=C1NC(=O)C2(CCc3ccccc32)N1 (centres undefined)	-0.71	-7.84	5.32	9.04	4.28	0.2

SMILES	Inhibition (Staphylococcus aureus) [%]	Inhibition (Acinetobacter baumannii) [%]	Inhibition (Escherichia coli) [%]	Inhibition (Klebsiella pneumoniae) [%]	Inhibition (Candida albicans) [%]	Inhibition (Cryptococcus neoformans) [%]
Sc1nccn1-c1ccccc1Cl	5.33	14.25	-3.3	6.92	3.82	-5.04
CC1(C)OC2C(CO)OC(n3cnc4c(S)ncnc43)C2O1 (centres undefined)	1.89	-15.97	11.94	6.21	4.06	-14.25
CNc1ccc(/N=N/c2cc[n+]([O-])cc2C)cc1C	-1.07	-11.34	7.82	8.63	-0.41	-28.56
CCOC(=O)N1CCN(Cc2c(O)ccc3ccccc23)CC1	1.46	-8.59	8.73	12.37	3.24	-5.96
N#CC1=CC2CN(Cc3ccccc3)C1C1C(=O)N(c3ccccc3)C(=O)C21 (centres undefined)	-0.51	3.07	-13.61	5.72	9.06	18.01
NC(=O)NC1NC(=O)NC1=O (centres undefined) [ALLANTOIN]	12.16	-7.41	9.38	18.45	2.26	-7.8
NC(=O)c1ccccc1NC(=O)COc1ccc(Cl)cc1	16.24	7.59	9.93	7.02	1.18	-8.55
CCN(CC)CCNc1c(C)cc(CO)c(Cl)c1C.O=S(=O)(O)NC1CCCCC1	5.65	-16.4	16.33	7.45	1.43	-0.32
CC(=O)NCC(=O)O.CN(C)CCC1c2ccc(Cl)cc2CCc2cccnc21 (centres undefined) [CLOSIRAMINE ACETURATE]	15.26	-11.76	19.15	8.33	-2.05	-9.31
c1ccn(CCc2ccncc2)c1	10.09	-4.91	7.14	10.92	2.03	-5.95
c1ccc(-c2nc[nH]c2-c2ccccc2)cc1	15.79	-13.75	11.94	6.07	-1.64	-10.72
O=C(COc1cc(Cl)c(Cl)cc1Cl)Nc1ccc([N+](=O)[O-])cc1Cl	25.16	-3.59	13.57	15.89	2.39	1.18
N#Cc1nnn2c1nc(N)c1c(Cl)cccc12	11.84	9.93	2.46	14.13	1.33	-4.78
Nc1ccc2c(c1Cl)C(=O)c1ccc(N)c(Cl)c1C2=O	3.14	-5.21	14.11	8.12	-1.01	17.48
CC1=C(C(N)=O)S(=O)(=O)c2ccccc21	7.64	-12.26	14.02	8.77	2.88	-16.62
Nc1ccc2c(c1)N=[N+]([O-])c1cc(N)ccc1C2	12.24	-9.52	10.77	23.9	-4.33	-8.98
c1ccc(Nc2cccc3c(Nc4ccccc4)cccc23)cc1	-4.86	-14.93	9.5	12.7	-0.47	-1.96
Cc1c(C#N)c2n(c1C)CCCC(=O)N2	39.05	3.89	19.57	7.55	10.6	5.76
Cc1ccc(C#CC(C)(O)C(C)(C)C)cn1 (centres undefined)	4.47	10.01	1.4	18.58	7.24	-1.46
N#Cc1c(N)nc(N)nc1Nc1ccc(Br)cc1	13.29	-8.2	-5.32	20.88	2.67	-16.04
O=C1NC(=O)C(Cc2ccccc2)(c2cccnc2)N1 (centres undefined)	33.81	2.65	15.22	9.85	7.24	16.94
CCC(C)NC(=O)CC(C)C (centres undefined)	6.08	-12.68	19.94	15.35	-0.68	-12.52
CCCc1nc2c(=O)n(C)c(=O)n(C)c2[nH]1	14.39	-13.67	8.23	14.55	2.02	-4.69
O=C(c1ccccc1)C1N=NCC1c1ccc(Cl)cc1 (centres undefined)	21.05	1.64	18.84	8.27	8.01	-11.46

From ChEMBL document CHEMBL4296182, “CO-ADD screening of NIH NCI Diversity Set V”
